From PubChem BioAssay
Rows were chosen to be rich in hits. Some 1.2% of all compounds tested hit in one or more screens of this group.
TexasRed fluor = Texas Red fluorescence interference in TRb-SRC2 counter-screen. TRb/SRC2 Texas Red total fluorescence interference. Potency, µM (top dose mostly 106 µM), without a hit: top-dose fluorescence change, negative = quenching. actives 0.29% (n = 280,000). AID 1479; active = well fitted curve in either direction with a large enough effect; inconclusive = small, poorly fitted or top-dose-only effect
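Human TRb ligand-binding domain at 0.6 uM with 20 nM Texas Red SRC2 peptide in Tris buffer containing 1 uM T3 and 5% DMSO, incubated with compound 5 h at ambient temperature. Total fluorescence (555/632 nm) calculated as parallel + 2 × perpendicular.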
KAT2A inh = inhibitors of human GCN5L2 histone acetyltransferase. Q92830. actives 0.21% (n = 390,000). Potency, µM (top dose mostly 58.9 µM), without a hit: at the top dose activity change, negative = inhibition, hits mostly inhibitors. AID 504327. GCN5L2 HAT assay, ThioGlo1 CoA-SH fluorescence
Target sequence (Q92830 whole entry, looked up): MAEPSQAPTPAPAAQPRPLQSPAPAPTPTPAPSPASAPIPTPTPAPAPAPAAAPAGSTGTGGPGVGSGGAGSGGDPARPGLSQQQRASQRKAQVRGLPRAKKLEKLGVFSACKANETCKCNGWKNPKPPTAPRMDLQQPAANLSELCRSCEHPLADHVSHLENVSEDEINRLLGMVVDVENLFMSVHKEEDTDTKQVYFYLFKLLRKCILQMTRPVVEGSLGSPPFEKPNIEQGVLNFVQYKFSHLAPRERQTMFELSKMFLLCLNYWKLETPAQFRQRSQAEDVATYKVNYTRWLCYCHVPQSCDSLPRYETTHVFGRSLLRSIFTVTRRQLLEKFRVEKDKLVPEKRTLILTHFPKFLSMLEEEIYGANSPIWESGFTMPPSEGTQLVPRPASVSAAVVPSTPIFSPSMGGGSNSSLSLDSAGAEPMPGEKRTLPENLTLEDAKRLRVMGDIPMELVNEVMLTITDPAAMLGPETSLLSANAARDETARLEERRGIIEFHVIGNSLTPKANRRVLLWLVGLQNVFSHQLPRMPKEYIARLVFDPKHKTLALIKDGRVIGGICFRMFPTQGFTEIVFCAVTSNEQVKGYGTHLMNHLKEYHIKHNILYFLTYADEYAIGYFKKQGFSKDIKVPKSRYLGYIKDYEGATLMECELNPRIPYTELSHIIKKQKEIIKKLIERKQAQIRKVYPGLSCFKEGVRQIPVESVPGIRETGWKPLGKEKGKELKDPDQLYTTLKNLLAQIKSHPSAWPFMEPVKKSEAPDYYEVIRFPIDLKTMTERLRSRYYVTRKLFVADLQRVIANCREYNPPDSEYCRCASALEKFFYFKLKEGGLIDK
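ThioGlo1-coupled HAT assay: 20nM GCN5L2, 70uM acetyl-CoA, 75uM H3(1-25) peptide, pH 7.5. Fluorescence read at 340/540nm at start and after 20 min at room temperature.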
TRb-SRC2 inh = TRbeta-SRC2 interaction inhibition; P10828; TRbeta-SRC2 peptide binding, fluorescence polarization; receptor liganded with 1 µM T3; Potency, µM (top dose mostly 106 µM), for inactives: at the highest dose activity change, negative = inhibition, most hits filed as inhibitors; actives 0.065% (n = 280,000); AID 1469;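 also: plate controls were bound peptide for no effect and peptide without receptor for full effect; nearly all actives have a fitted effect of over 50% in size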
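Decrease in fluorescence polarization of 20 nM Texas Red SRC2 coactivator peptide flagged inhibition of its binding to 0.6 uM TRb LBD; 1 uM T3 included, incubation 5 hr, ex 555/em 632 nm.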
GoLoco inh red = blocks human Gai1 binding to RGS12 GoLoco peptide, red readout | Potency, µM (highest dose often 61.6 µM), without a hit: at the top dose activity, negative = inhibition, most hits filed as inhibitors | actives 0.44% (n = 230,000) | Gai1:RGS12 GoLoco peptide FP, rhodamine, 10 min | P63096; active = well fitted inhibition curve with a large enough effect, not every such curve was filed as active; inactive = no such curve, though single readings can be large or run the other way; also: nearly all actives have a fitted effect of over 30% in size
VDR inhibitor = vitamin D3 receptor (human) inhibition; VDR-SRC2-3 peptide fluorescence polarization, 2 h; AID 504847; actives 0.93% (n = 400,000); Potency, µM, without a hit: max response, negative = inhibition, actives largely listed as inhibitors; P11473
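VDR–SRC2-3 interaction, FP format. Cmpds 23 nl via pintool, brief spin, 2 h ambient incubation.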
* = called active by the depositor; ? = inconclusive; . = not tested or not shown; ! = not confirmed by another sample; [ ] = dose if it differs, or a comment. Unless noted, calls follow the shape of the dose curve; as a rule, active = well fitted curve in the direction sought with a large enough effect; inconclusive = small, poorly fitted or top-dose-only effect, or another doubt; inactive = no such curve, though single readings can be large; an effect the other way counts as inactive or inconclusive. Unless noted, % is scaled to controls: 0 for no effect and ±100 for the full control effect; potency is read from the fitted curve at half-maximal effect.

SMILES	TexasRed fluor	KAT2A inh	TRb-SRC2 inh	GoLoco inh red	VDR inhibitor
COC(=O)C(O)(c1ccc(N(C)C(=O)c2cccs2)cc1)C(F)(F)F (stereo not given)	-4%	-2%	-2%	14%	50µM*
CC(=O)C1CCC2C3CCC4=CC(=O)CC[C@@]4(C)C3CC[C@]12C (stereo not given in full)	-1%	2%	7%	2%	45µM*
CCCCC/C=C\C/C=C\C/C=C\C/C=C\CCCC(=O)NCc1ccoc1	1%	14µM*	-5%	30%	22µM*
O=C1NC(=O)C(=Cc2ccc(-c3ccc(F)cc3O)o2)C(=O)N1	.	3%	.	.	28µM*
COc1cc2c(cc1/C=C/[N+](=O)[O-])OCO2	-2%	-9%	-2%	13%	25µM*
CCOP(N)(=O)Oc1ccc(SC)c(C)c1 (stereo not given)	3%[201 µM]	.	-9%[201 µM]	.	.
O=P(O)(O)CN(CP(=O)(O)O)CP(=O)(O)O	-2%[201 µM]	.	-1%[201 µM]	.	.
CCC[CH2][Sn]([CH2]CCC)([CH2]CCC)[CH2]CCC	1%[201 µM]	.	7%[201 µM]	.	.
O=C1C=CC(=O)C(Cl)=C1	-8%	16µM*	-1%	1.8µM*	25µM*
CCOC(=O)N1CCCN(/[N+]([O-])=N/Oc2ccc([N+](=O)[O-])cc2[N+](=O)[O-])CC1	0%	.	1%	.	?
CN1CC[C@@]2(CCCN(C(=O)c3csnn3)C2)C1	.	3%	.	-6%	45µM*
CC(=O)Oc1c2c(c(CC=C(C)C)c3c1C(=O)C1=CC4CC5C(C)(C)OC(C/C=C(\C)C(=O)O)(C4=O)[C@]15O3)OC(C)(CCC=C(C)C)C=C2 (stereo not given in full)	2%	16µM*	-7%	-12%	1.3µM*
CCSC(C)CC1CC(=O)C(/C(CC)=N/OC/C=C/Cl)=C(O)C1 (stereo not given)	-13%[201 µM]	.	-7%[201 µM]	.	.
Cc1c(CC(=O)N2C[C@H]3C[C@@H](C2)c2cccc(=O)n2C3)c(=O)oc2cc(O)c(Cl)cc12	.	20µM*	.	.	-13%
CCC[CH2][Sn](=[O])[CH2]CCC	-5%[201 µM]	.	1%[201 µM]	.	.
CCCCC/C=C\C/C=C\C/C=C\C/C=C\CCCC(=O)NCCO	1%	-5%	0%	1%	71µM*!
CCN1C(=O)/C(=C\c2ccc([N+](=O)[O-])s2)C(=O)NC1=S	1%	8.9µM*	10%	-11%	.
CNC(=O)Oc1cc(C)cc(C(C)C)c1	-3%[201 µM]	.	0%[201 µM]	.	.
CNC(=O)Oc1cc(C)c(SC)c(C)c1	2%[201 µM]	.	3%[201 µM]	.	.
CSc1ncc(/C=C2/C(=O)NC(=O)N(C3CCCCC3)C2=O)cn1	1%	-2%	?	7%	20µM*
COc1ccc(-n2c(SCCN(C)C)nc3ccccc3c2=O)cc1	-6%	-2%	1%	-8%	11%
CC/C=C\C/C=C\C/C=C\C/C=C\C/C=C\CCCC(=O)NCCCC(=O)O	0%	.	-3%	0%	-10%
CCOS(=O)(=O)OCC	1%[201 µM]	.	5%[201 µM]	.	.
CNC(=O)Oc1cccc2ccccc12	-3%[201 µM]	?	-2%[201 µM]	-6%	14µM*!
CN1CCN(c2ccc(F)cc2N)CC1	-2%	-1%	-5%	15%	7%
SMILES	TexasRed fluor	KAT2A inh	TRb-SRC2 inh	GoLoco inh red	VDR inhibitor
C=CCC1=C(C)[C@@H](OC(=O)[C@@H]2[C@@H](C=C(C)C)C2(C)C)CC1=O	2%[201 µM]	.	2%[201 µM]	.	.
CCC(C)(CC)c1cc(NC(=O)c2c(OC)cccc2OC)on1	-1%[201 µM]	.	9%[201 µM]	.	.
CCOC(=O)N1CCN(/[N+]([O-])=N/Oc2ccc([N+](=O)[O-])cc2[N+](=O)[O-])CC1C (stereo not given)	-2%	.	-8%	.	56µM*
O=C(CN1CCOCC1)c1ccc2cc[nH]c2c1	-1%	-2%	-4%	7%	-4%
COc1ccc(CCNCc2ccc(C)s2)cc1OC	-1%	-9%	2%	-3%	-12%
CCC(=O)OC1CCC2C3CCC4CC(=O)C=CC4(C)C3CCC12C (stereo not given)	.	.	.	.	50µM*
CCOC(=O)N(C)C(=O)CSP(=S)(OCC)OCC	0%	0%	-2%	.	50µM*
CCOP(=O)(OCC)OC(Cl)C(Cl)(Cl)Cl (stereo not given)	3%[201 µM]	.	-4%[201 µM]	.	.
Cc1ncc(CN2CCCC(C(=O)c3cccc(OC(C)C)c3)C2)s1 (stereo not given)	-2%[53 µM]	20µM*	5%[53 µM]	-6%	16%
C=CCN1C(=O)NC(=O)/C(=C/c2ccc(OC)c(CSc3ccccn3)c2)C1=O	.	-14%	.	37%	71µM*
COc1c(C)cc(C(=O)C2CCCN(Cc3cnc(C)s3)C2)cc1C (stereo not given)	2%	-3%	-6%	4%	-5%
CCCCC/C=C\C/C=C\C/C=C\C/C=C\CCCC(=O)NCCc1ccc(O)c(O)c1	-3%	18µM*	3%	-11%	40µM*!
CCCCN1C(=O)NC(=O)/C(=C/c2cnc(SC)nc2)C1=O	-1%	-2%	4%	18%	25µM*
Nc1ccc([N+](=O)[O-])cc1Cl	-4%[201 µM]	.	-4%[201 µM]	.	.
CN1C[C@H](CO)C[C@@H]2c3cccc4[nH]cc(c34)C[C@H]21	.	-3%	.	.	-10%
O[N+]1=CC=CCC1=S.On1ccccc1=S.[Zn]	0%	10%	1%	0%	45µM*
CN1CCCC2(CCN(C(=O)c3ccncc3)CC2)C1	.	-7%	.	3%	6%
N#Cc1c(/N=C/c2c(O)n(Cc3ccco3)c(=O)[nH]c2=O)sc2c1CCCC2	0%	?	-13%	87%	79µM*
O=C1NC(=O)N(c2ccc3c(c2)OCO3)C(=O)/C1=C/c1cccs1	5%	-2%	-4%	31%	79µM*
CCOP(=S)(OCC)Oc1ncn(-c2ccccc2)n1	-1%	-43%	-3%	.	14µM*
COC(=O)[C@@H]1c2cc3c(c(O)c2[C@@H](O)C[C@]1(C)O)C(=O)c1c(O)cc2c(c1C3=O)O[C@H]1O[C@@]2(C)[C@@H](O)[C@H](N(C)C)[C@H]1O	.	.	.	33%[14.2 µM]	.
NC(=O)c1cn(C2CCCCC2)c2ccccc2c1=O	.	-13%	.	.	-1%
CCN(CC)C(=O)N[C@@H]1C=C2c3cccc4[nH]cc(c34)C[C@H]2N(C)C1	2%	?	1%	-26%	40µM*
Cc1cccc(N2C(=O)NC(=O)/C(=C\C=C\c3ccco3)C2=O)c1	9%	-6%	6%	22%	?
CC(C)(C)N(NC(=O)c1ccc(Cl)cc1)C(=O)c1ccccc1	4%[201 µM]	.	-3%[201 µM]	.	.
CCCCC/C=C\C/C=C\CCCCCCCCCC(=O)NCCO	-1%	.	-5%	0%	-13%
CC1Oc2cc3c(-c4c(O)cc(O)c5c(O)c6c(cc45)OC(C)C(C)C6=O)c(O)cc(O)c3c(O)c2C(=O)C1C (stereo not given)	?	25µM*	3%	3%	79µM*
